In all, about 5,500 compounds went through this assay and about 2,000 (36%) were called active. Not shown: some 18% with an inconclusive outcome. No stated cut-off is given here; in the data, active means normalized growth mostly below about 0.91 (no sharp cut-off); inconclusive means no clear call, values can overlap the other calls; inactive means mostly above about 0.92. This is one part of the list.
Test: chemical genetic growth profiling, strain panel (AID 1159580);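 further: tested at 20 µM; growth read once vehicle control cultures reached saturation at 30 °C; 1 = growth at the plate median or of vehicle wells; lower values mean less growth of the strain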
Settings: growth OD

Measured: normalized growth

O=C(O)c1cc2cc(Cl)ccc2[nH]1
inactive: S. cerevisiae deletion strains, locus YJR075W, strain HOC1, active compounds read low 1.05 | S. cerevisiae deletion strains, locus YKL009W, strain mrt4, active compounds read low 1.01 | S. cerevisiae deletion strains, locus YKL068W, active compounds read low 0.98 | S. cerevisiae deletion strains, locus YKL085W, strain MDH1 (second series), active compounds read low 1.02 | S. cerevisiae deletion strains, locus YKL085W, strain MDH1, active compounds read low 1.02 | S. cerevisiae deletion strains, locus YKL160W, strain elf1, active compounds read low 1 | S. cerevisiae deletion strains, locus YKL190W, strain CNB1, active compounds read low 1.01 | S. cerevisiae deletion strains, locus YKR001C, strain vps1, active compounds read low 0.984 | S. cerevisiae deletion strains, locus YKR026C, strain gcn3, active compounds read low 0.963 | S. cerevisiae deletion strains, locus YKR091W, strain srl3, active compounds read low 0.994 | S. cerevisiae deletion strains, locus YLL001W, strain dnm1, active compounds read low 0.966 | S. cerevisiae deletion strains, locus YLL026W, active compounds read low 0.98 | S. cerevisiae deletion strains, locus YLL041C, strain sdh2, active compounds read low 0.988 | S. cerevisiae deletion strains, locus YLR027C, strain aat2, active compounds read low 0.992 | S. cerevisiae deletion strains, locus YLR039C, strain RIC1, active compounds read low 1.04 | S. cerevisiae deletion strains, locus YLR058C, strain SHM2, active compounds read low 1.01 | S. cerevisiae deletion strains, locus YLR102C, strain apc9, active compounds read low 0.98 | S. cerevisiae deletion strains, locus YLR113W, strain HOG1, active compounds read low 0.944 | S. cerevisiae deletion strains, locus YLR221C, strain rsa3, active compounds read low 0.991 | S. cerevisiae deletion strains, locus YLR258W, strain gsy2, active compounds read low 0.989 | S. cerevisiae deletion strains, locus YLR262C, strain YPT6 (second series), active compounds read low 0.994 | S. cerevisiae deletion strains, locus YLR262C, strain YPT6, active compounds read low 1.06 | S. cerevisiae deletion strains, locus YLR268W, strain sec22, active compounds read low 1 | S. cerevisiae deletion strains, locus YLR320W, strain mms22, active compounds read low 0.987 | S. cerevisiae deletion strains, locus YLR330W, strain CHS5, active compounds read low 1 | S. cerevisiae deletion strains, locus YLR342W, strain FKS1 (second series), active compounds read low 1.01 | S. cerevisiae deletion strains, locus YLR342W, strain FKS1, active compounds read low 0.991 | S. cerevisiae deletion strains, locus YLR357W, strain rsc2, active compounds read low 0.953 | S. cerevisiae deletion strains, locus YLR370C, strain arc18, active compounds read low 0.981 | S. cerevisiae deletion strains, locus YLR371W, strain rom2, active compounds read low 0.98 | S. cerevisiae deletion strains, locus YLR384C, strain iki3, active compounds read low 0.986 | S. cerevisiae deletion strains, locus YLR418C, strain cdc73, active compounds read low 0.991 | S. cerevisiae deletion strains, locus YML016C, strain PPZ1, active compounds read low 1 | S. cerevisiae deletion strains, locus YML032C, strain rad52, active compounds read low 0.977 | S. cerevisiae deletion strains, locus YML120C, strain ndi1, active compounds read low 0.984 | S. cerevisiae deletion strains, locus YML124C, strain tub3, active compounds read low 0.987 | S. cerevisiae deletion strains, locus YMR058W, strain fet3, active compounds read low 0.985 | S. cerevisiae deletion strains, locus YMR078C, strain ctf18, active compounds read low 0.977 | S. cerevisiae deletion strains, locus YMR125W, strain sto1, active compounds read low 0.959 | S. cerevisiae deletion strains, locus YMR129W, active compounds read low 0.993 | S. cerevisiae deletion strains, locus YMR205C, strain PFK2, active compounds read low 0.956 | S. cerevisiae deletion strains, locus YMR223W, strain ubp8, active compounds read low 0.983 | S. cerevisiae deletion strains, locus YMR231W, strain pep5, active compounds read low 0.989 | S. cerevisiae deletion strains, locus YMR263W, strain SAP30, active compounds read low 1.02 | S. cerevisiae deletion strains, locus YMR307W, strain GAS1, active compounds read low 1.02 | S. cerevisiae deletion strains, locus YNL067W, strain RPL9B, active compounds read low 1.03 | S. cerevisiae deletion strains, locus YNL071W, strain lat1, active compounds read low 0.994 | S. cerevisiae deletion strains, locus YNL128W, strain TEP1, active compounds read low 1.03 | S. cerevisiae deletion strains, locus YNL153C, strain GIM3, active compounds read low 1.03 | S. cerevisiae deletion strains, locus YNL183C, strain NPR1, active compounds read low 0.866 | S. cerevisiae deletion strains, locus YNL209W, strain ssb2, active compounds read low 0.991 | S. cerevisiae deletion strains, locus YNL233W, strain BNI4, active compounds read low 1.01 | S. cerevisiae deletion strains, locus YNL248C, strain rpa49, active compounds read low 0.991 | S. cerevisiae deletion strains, locus YNL250W, strain rad50, active compounds read low 0.971 | S. cerevisiae deletion strains, locus YNL271C, strain bni1, active compounds read low 0.969 | S. cerevisiae deletion strains, locus YNL298W, strain CLA4, active compounds read low 0.978 | S. cerevisiae deletion strains, locus YNL307C, strain MCK1, active compounds read low 0.979 | S. cerevisiae deletion strains, locus YNL322C, strain KRE1 (second series), active compounds read low 0.984 | S. cerevisiae deletion strains, locus YNL322C, strain KRE1, active compounds read low 1.01 | S. cerevisiae deletion strains, locus YNR049C, strain mso1, active compounds read low 0.983 | S. cerevisiae deletion strains, locus YNR052C, strain pop2, active compounds read low 0.989 | S. cerevisiae deletion strains, locus YOL006C, strain TOP1, active compounds read low 1.05 | S. cerevisiae deletion strains, locus YOL012C, strain htz1 0.817 | S. cerevisiae deletion strains, locus YOL147C, strain pex11, active compounds read low 0.981 | S. cerevisiae deletion strains, locus YOR001W, strain rrp6, active compounds read low 1.01 | S. cerevisiae deletion strains, locus YOR061W, strain CKA2, active compounds read low 1.01 | S. cerevisiae deletion strains, locus YOR069W, strain VPS5, active compounds read low 0.996 | S. cerevisiae deletion strains, locus YOR070C, strain gyp1, active compounds read low 0.986 | S. cerevisiae deletion strains, locus YOR080W, strain dia2, active compounds read low 0.981 | S. cerevisiae deletion strains, locus YOR083W, strain WHI5, active compounds read low 1 | S. cerevisiae deletion strains, locus YOR106W, strain vam3, active compounds read low 0.999 | S. cerevisiae deletion strains, locus YOR136W, strain idh2, active compounds read low 0.992 | S. cerevisiae deletion strains, locus YOR144C, strain elg1, active compounds read low 0.989 | S. cerevisiae deletion strains, locus YOR184W, strain ser1, active compounds read low 0.967 | S. cerevisiae deletion strains, locus YOR231W, strain MKK1, active compounds read low 0.926 | S. cerevisiae deletion strains, locus YOR265W, strain rbl2, active compounds read low 0.99 | S. cerevisiae deletion strains, locus YOR270C, strain vph1, active compounds read low 0.984 | S. cerevisiae deletion strains, locus YOR290C, strain snf2, active compounds read low 0.992 | S. cerevisiae deletion strains, locus YOR316C, strain cot1, active compounds read low 0.983 | S. cerevisiae deletion strains, locus YPL051W, strain arl3, active compounds read low 0.991 | S. cerevisiae deletion strains, locus YPL055C, strain LGE1, active compounds read low 1.06 | S. cerevisiae deletion strains, locus YPL078C, strain atp4, active compounds read low 0.997 | S. cerevisiae deletion strains, locus YPL106C, strain sse1, active compounds read low 0.966 | S. cerevisiae deletion strains, locus YPL240C, strain hsp82, active compounds read low 0.998 | S. cerevisiae deletion strains, locus YPL241C, strain CIN2, active compounds read low 1.01 | S. cerevisiae deletion strains, locus YPL256C, strain CLN2, active compounds read low 0.935 | S. cerevisiae deletion strains, locus YPR119W, strain clb2, active compounds read low 0.983 | S. cerevisiae deletion strains, locus YPR141C, strain kar3, active compounds read low 0.976 | S. cerevisiae deletion strains, locus YPR163C, strain tif3, active compounds read low 0.991 | S. cerevisiae deletion strains, locus YPR167C, strain met16, active compounds read low 0.986 | S. cerevisiae deletion strains, strain wtn01, active compounds read low 0.992 | S. cerevisiae strains, strain wild type, active compounds read low 1.01

Reference: PubChem BioAssay AID1159580 (chemical genetic matrix, 2015)
